PubChem BioAssay (NCI)
About 83,000 compounds went through this panel and 20% of them were active in at least one assay; those are over-represented in the sample as a whole.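 The endpoint reported here, percent growth, reads 100 for growth as untreated, 0 for no net growth and -100 for all cells dead.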 Activity calls are given as the source filed them.

System: MCF7 breast
Assay: NCI-60 one-dose screen, 48 h (100 = growth as untreated, 0 = no growth, -100 = all killed)
Conditions: 10 µM unless noted
Protocol: Growth inhibition of the MCF7 human tumor cell line is measured as a screen for anti-cancer activity. Cells are grown in 96 well plates and exposed to the test compound for 48 hours. Compounds are tested at a single concentration, which is 10^-5 M for most compounds. The reported endpoint is percent growth (GI% or GIPRCNT), where numbers from 0 - 100% represent growth inhibition, and numbers from -100% - 0 represent cell death. For example, a value of 40 represents 60% growth inhibition. A value of 0 means no net growth occurred over the course of the experiment. A value of -40 indicates 40% of cells at the beginning of the experiment died by the end of the experiment. A value of -100 means all cells are dead at the end of the experiment.
NCI-60 Human Tumor Cell Lines Screen was performed using the standard one-dose NCI protocol, which is described in more detail at https://dtp.cancer.gov/discovery_development/nci-60/default.htm.
Compounds with GIPRCNT values below 10 were considered active. Activity score was based on GIPRCNT using the following formula: […]
Score is 0 for GIPRCNT values of 100 or above, 50 for GIPRCNT values of 0, and 100 for GIPRCNT values of -100.

| SMILES | growth |
| --- | --- |
| COc1cc(NC(N)=NCCC(C)(C)c2ccc(C(F)(F)F)cc2)ncc1C#N | -31.3% (active) |
| COc1cccc(CC(C)=C(c2ccc(OCCN3CCCCC3)cc2)c2ccc(OCCN3CCCCC3)cc2)c1 | -81.4% (active) |
| COc1ccc2c(c1)OC1=C(C(=O)OC1)C2c1cc(OC)c2c(c1)OCO2 (stereo not given) | 15% (inactive) |
| Cc1cc(C(C)(C)C)ccc1S | 86.4% (inactive) |
| O=C(NNC(=O)N1c2ccccc2C=Cc2ccccc21)c1ccccc1 | 95.6% (inactive) |
| COc1ccc(-c2nc(/C=N/Nc3cc(C)nc4ccc(Cl)cc34)c(C)o2)cc1 | -80.2% (active) |
| C=C1CCC[C@]2(C)CCC[C@H](C)[C@@H](OC(C)=O)[C@@H]3OC(=O)C(=C)[C@@H]3C[C@H]1O2 | 57.4% (inactive) |
| Cc1ccc(S(=O)(=O)n2cc(C(=O)C(=O)N3CCOCC3)c3ccccc32)cc1 | 99.4% (inactive) |
| O=[N+]([O-])c1cccc(-c2nc3sccn3c2-c2ccnc(NCCCNS(=O)(=O)c3ccc(C(F)(F)F)cc3)n2)c1 | 14.9% (inactive) |
| CN(C)CCCC(C#N)c1ccccc1 (stereo not given) | 100% (inactive) |
| CCc1ccc(-c2ccc(=O)n(-c3ccc(S(N)(=O)=O)cc3)n2)cc1 | 30.2% (inactive) |
| O=C(NS(=O)(=O)c1ccccc1)n1cc(-c2ccncc2)c(-c2ccc(Cl)c(O)c2)n1 | 109% (inactive) |
| CCN(CC)c1ccc(N=O)cc1 | 51.8% (inactive) |
| C=C[C@@H]1C[C@H](O)Cc2cc(F)ccc2N1 | 107% (inactive) |
| Brc1cccc(-c2cc(-c3ccc4c(c3)OCCCO4)[nH]n2)c1 | 23.2% [25 µM] (inactive) |
| COc1cc(NCCCCCN)c2ncccc2c1 | 83.2% (inactive) |
| Cc1ccc(NS(=O)(=O)c2cc(C)ccc2C)cc1 | 24.3% (inactive) |
| O=C(O)c1nc(-c2ccccc2)oc1N1CCOCC1 | 98.3% (inactive) |
| C=C[C@@H]1C[C@@H]2Cc3cc(F)ccc3N1O2 | 100% (inactive) |
| C=C1CCC2C(C)(CO)C(O)CCC2(C)C1CC(NCc1ccccc1)C1=CCOC1=O (stereo not given) | 89.8% (inactive) |

| SMILES | growth |
| --- | --- |
| COc1ccc(Nc2nc(N)nc3c2CCN(Cc2ccc(OC)cc2OC)C3=O)cc1 | 87.7% (inactive) |
| COc1ccc(-c2cnoc2-c2ccc(OC)cc2O)cc1 | 19.6% (inactive) |
| COC(=O)c1cccc2c1N(C)c1c(cccc1C(=O)OC)CC2 | 108% (inactive) |
| CN(C)c1nc2c(N)ncnc2n1C1OC(CO)C(O)C1O (stereo not given) | 99.4% (inactive) |
| NNc1cccc(/C=C/c2ccccc2)cc1=O | 36.1% (inactive) |
| COc1ccc(NC(=O)CSc2nc(-c3ccc(OC)c(OC)c3)cc(-c3cc(OC)c(OC)c(OC)c3)n2)cc1 | 94% (inactive) |
| COP(=O)(OC)/C(=N\NS(=O)(=O)c1ccc(C)cc1)c1ccccc1 | 88.6% (inactive) |
| COc1ccc(-c2ccc(-c3ccc(-c4ccc(C(=N)N)cc4)s3)s2)cc1OC | -19.8% (active) |
| COc1ccc(/C(C#N)=C/c2cc(OC)c(OC)c(OC)c2)cc1 | 18.6% (inactive) |
| O=C(c1ccccc1)c1c(/C=C/c2ccccc2)c2ccccc2[nH]c1=O | 97.3% (inactive) |
| O=C(NCc1cn(Cc2cccc(Oc3ccccc3)c2)nn1)c1cccnc1Nc1ccc(F)cc1 | 24% (inactive) |
| COc1ccc(C(=O)c2cc(OC)c3c(c2)OCO3)cc1O | 17.1% (inactive) |
| CCC(=O)Oc1ccc(/C(=C(/C)Cc2cccc(OC)c2)c2ccc(OCCN(C)C)cc2)cc1 | 45.1% (inactive) |
| CCN(CC)c1ccc(/C=C2\Oc3ccc(O)c(I)c3C2=O)cc1 | 26.9% (inactive) |
| CN(CCCCCl)P(=O)(OCc1ccc([N+](=O)[O-])o1)C(F)(F)C[C@H](NC(=O)CNC(=O)c1ccc(N=[N+]=[N-])cc1)C(=O)NCCc1ccc(O)cc1 (stereo not given in full) | 61.6% (inactive) |
| CC(C)(C)OC(=O)NCCc1ccc(N=C=S)cc1 | 52% (inactive) |
| CCC1=CCC[C@@]2(C)CCC[C@@]3(C)CCCC(C)(C)[C@]1([O-])[O+]32 | 98.8% (inactive) |
| O=C1CS/C(=N\Nc2cc(=O)[nH]c3ccccc23)N1c1ccccc1 | 92% (inactive) |
| CC(C)(C)n1cc(-c2ccnc(NCCCNS(=O)(=O)c3ccc(C(F)(F)F)cc3)c2)c(-c2cccc(O)c2)n1 | 1.14% (active) |
| C=C1C(=O)O[C@H]2[C@H]1CC/C(Cn1cc(CNC(=O)Cc3cn(C(=O)c4ccc(Cl)cc4)c4ccc(OC)cc34)nn1)=C\CC[C@@]1(C)O[C@@H]21 | -62.7% (active) |
